# Sampled rows, rich in hits. Any-hit rate of the full collection: about 2.7%.
# HepG2 viability: qHTS for Inhibitors of TGF-b: Cytotox Counterscreen | HepG2 CAGA-GFP viability, ATP luminescence, 18 h | Potency, µM (top dose mostly 46.1 µM), usual class: cytotoxic | hit rate 0.76% among 410,000 | AID 588856, 2011
#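 HepG2 CAGA-GFP cells (1000/well, DMEM with 1% FBS) received compound, then TGF-beta at 500 pg/mL final, and were incubated 18 hours at 37 degrees C. Viability was read by CellTiter-Glo luminescence. Media-only wells were set as complete cell-killing and DMSO as no toxicity.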
# ATXN2 expr inh: Primary qHTS for Inhibitors of ATXN expression. HEK-293 ATXN2-luciferase reporter, luminescence, 24 h. Potency, µM (top dose mostly 57 µM), most hits filed as inhibitors. hit rate 0.72% among 360,000. AID 1745845, 2022; also: nearly all actives have a fitted effect of over 55% in size
#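 qHTS (up to 57 uM final) was run with 24 h compound exposure of reporter cells at 37 °C. Each well was multiplexed: SteadyGlo luminescence measured ATXN2-luciferase expression after a fluorogenic Gly-Phe-AFC viability readout (25 uM final).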
# ATXN viability: Viability Counterscreen for Primary qHTS for Inhibitors of ATXN expression; AID 651635, 2014; Potency, µM (highest dose often 56.7 µM), actives largely listed as cytotoxic; S2 cells (HEK-293 line with an ATXN2-luciferase reporter) viability, CellTiter-Fluor protease fluorescence, 24 h; hit rate 0.49% among 400,000; also: nearly all actives have a fitted effect of over 40% in size
# ALOX12 inh: Primary qHTS assay for inhibitors of human arachidonate 12S-lipoxygenase (ALOX12): Round 2. hit rate 1.1% among 580,000. Polyunsaturated fatty acid lipoxygenase ALOX12 (Homo sapiens), P18054. Potency, µM (doses to about 108 µM), usual class: inhibitors. purified 12hLO, xylenol orange hydroperoxide absorbance
# Target sequence (P18054 whole entry, looked up): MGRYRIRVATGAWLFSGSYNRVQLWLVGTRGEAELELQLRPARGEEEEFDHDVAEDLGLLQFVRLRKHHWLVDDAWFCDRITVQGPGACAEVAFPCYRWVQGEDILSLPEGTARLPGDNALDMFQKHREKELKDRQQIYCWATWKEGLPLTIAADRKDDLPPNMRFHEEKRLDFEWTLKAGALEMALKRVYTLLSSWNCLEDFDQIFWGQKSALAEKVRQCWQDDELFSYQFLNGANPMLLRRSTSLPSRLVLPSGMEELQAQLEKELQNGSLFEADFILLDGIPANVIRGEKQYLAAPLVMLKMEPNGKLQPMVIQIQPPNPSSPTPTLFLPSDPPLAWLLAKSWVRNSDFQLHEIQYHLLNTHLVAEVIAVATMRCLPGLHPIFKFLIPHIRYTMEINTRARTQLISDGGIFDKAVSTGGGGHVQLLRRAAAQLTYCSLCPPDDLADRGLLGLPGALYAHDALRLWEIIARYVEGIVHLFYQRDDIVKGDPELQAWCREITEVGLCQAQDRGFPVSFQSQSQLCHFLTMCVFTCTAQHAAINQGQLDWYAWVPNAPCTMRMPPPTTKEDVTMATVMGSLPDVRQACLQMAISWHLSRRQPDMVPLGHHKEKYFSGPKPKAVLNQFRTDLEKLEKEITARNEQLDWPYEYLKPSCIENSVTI
#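 Purified human 12hLO at 150 nM in 25 mM Hepes, 0.01% Triton X-100, pH 7.0, preincubated 15 min at room temperature with compound. Reaction started with 40 uM arachidonic acid, 30 min at room temperature. Hydroperoxide measured by Fe-xylenol orange, 573/405 nm absorbance ratio.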
# TGFb inhibitor: qHTS for Inhibitors of TGF-b | HepG2 CAGA-GFP TGF-b/SMAD3 reporter, GFP fluorescence, 18 h; TGF-beta stimulated, 500 pg/mL final | AID 588855, 2011 | Potency, µM (titrated, usually from 46.1 µM), hits mostly inhibitors | hit rate 1.2% among 410,000; also: nearly all actives have a fitted effect of over 65% in size
#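 Cell-based qHTS in HEPG2 carrying a CAGA-GFP Smad reporter; compounds added before 500 pg/mL final TGF-beta, 18 h incubation at 37 degrees C, GFP fluorescence quantified per cell by imaging cytometry.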
# Numbers stand for hits; - = inactive; ? = inconclusive; . = no result shown; [ ] = another dose, or the depositor's remark. Calls follow the shape of the dose curve; as a rule, active = well fitted curve in the direction sought with a large enough effect; inconclusive = small, poorly fitted or top-dose-only effect, or another doubt; inactive = no such curve, though single readings can be large; an effect the other way counts as inactive or inconclusive.
SMILES,HepG2 viability,ATXN2 expr inh,ATXN viability,ALOX12 inh,TGFb inhibitor
COc1cc(CCC(=O)Nc2cnc3ccccc3c2)cc(OC)c1OC,-,.,-,-,-
NNC(=O)c1cccc(COc2ccc(Br)cc2)c1,-,-,-,-,-
CC1CCC(C(C)C)C(OC(=O)CSC2=NCCS2)C1 (centres undefined),.,.,.,-,.
Cc1c(C#N)c(NC(=O)CCl)n(Cc2ccccc2)c1C,-,11µM,8.4µM,-,?
Cc1ccc(-n2nc(-c3cccc(C)c3)c(C)c2-c2cccc(C)c2)cc1,.,.,.,-,.
Cc1ccc(-c2nc(=Nc3ccccc3)sn2-c2ccccc2)cc1,4.5µM,.,.,.,3.5µM
CC(NC(=O)c1ccc2c(c1)NC(=O)CS2)c1ccc2c(c1)OCO2 (centres undefined),.,.,.,14.1µM,.
CC(=O)Nc1cc(-c2ccc(CO)cc2)cn2c(-c3ccc(F)c(Cl)c3)cnc12,-,-,-,35.5µM,?
COc1ccc2c(CN3CCN(C(=O)C4COc5ccccc5O4)CC3)cc(=O)oc2c1 (centres undefined),.,.,.,-,.
OCC1(CNCc2cccnc2)C[C@@H](O)[C@@H](O)C1 (some centres undefined),.,.,.,20µM,.
COc1ccc(C2=NN(c3nc(-c4ccccc4)c(CC(=O)O)s3)C(c3ccco3)C2)cc1 (centres undefined),-,-,?,11µM,-
CCOC(=O)C1=C(CN2CCCCC2)NC(=O)NC1c1ccc(C)cc1 (centres undefined),-,-,-,?,-
O=C(Nc1ccccc1Cl)C1CCCN(c2ncnc3nc[nH]c23)C1 (centres undefined),.,.,.,-,.
CCc1nc2ccc(C(=O)NCCc3ccccn3)cn2c1N(C)Cc1ccc(N(C)C)cc1,12.6µM,-,-,-,?
CCOc1ccc(NC(=O)Cn2c(Nc3cc(C)cc(C)c3)nc(C)cc2=O)cc1,.,.,.,35.5µM,.
CCOc1ccc2nc(NC(=O)CSc3nc(-c4ccccc4)c(C#N)c(=O)[nH]3)sc2c1,-,-[11.3 µM],?,?,-
O=C(Cn1cnc2onc(-c3ccc(F)cc3)c2c1=O)Nc1ccc(F)c(Cl)c1,-,-,-,-,-
Cc1cc(C(=O)COC(=O)c2cc(O)c3ccccc3c2O)c(C)n1CC1CCCO1 (centres undefined),-,-,?,.,14.1µM
CCCCCCCCn1c(=O)c(C(=O)OC)c(N)c2ccccc21,-,-,?,-,16µM
O=C(Nc1ccnn1Cc1cccs1)c1ccc(S(=O)(=O)N2CCCC2)cc1,.,.,.,-,.
O=C(NCc1ccc(Cl)cc1)c1ccc(-c2ccccc2C(F)(F)F)o1,-,-,-,-,16µM
CC1(OC(=O)C2CCCC2)C(=O)C=C2C=C(c3ccsc3)N(c3ccccc3)C=C2C1=O (centres undefined),-,-,-,12.6µM,-
O=[N+]([O-])c1cccc(OCCN2CCC(Cc3ccccc3)CC2)c1,-,-,-,0.63µM,-
CC1CCC(NC(=O)c2ccc(Cl)nc2)CC1 (centres undefined),.,.,.,-,.
CC(C)CCNc1nc(C(=O)OCC(=O)NC(=O)NC(C)C)cs1,.,.,.,-,.
SMILES,HepG2 viability,ATXN2 expr inh,ATXN viability,ALOX12 inh,TGFb inhibitor
CCN(C(=O)COC(=O)c1cc2ccccc2oc1=O)c1ccccc1,.,.,.,-,.
Cc1ccc(N2CCN(C(=O)c3ccc4c(Cl)c5c(nc4c3)CCCC5)CC2)c(C)c1,-,-,-,-,?
Cc1onc(-c2ccccc2)c1C(=O)OCCOc1ccc([N+](=O)[O-])cc1[N+](=O)[O-],-,-,-,-,14.1µM
O=C(CSc1nc2ccccc2c(=O)n1CC1CCCO1)Nc1ccc2[nH]c(=O)[nH]c2c1 (centres undefined),.,.,.,-,.
COc1cccc(CN2CCCC(O)(CN3CCCCC3)C2=O)c1 (centres undefined),.,.,.,-,.
Cc1ccc(NC(=O)C(OC(=O)c2ccc(NC(N)=O)cc2)c2ccccc2)cc1Cl (centres undefined),13µM,-,-,-,?
Cc1ccc(C(=O)C(C)Oc2ccc(C#N)cc2)cc1C (centres undefined),.,.,.,-,.
CC(C)c1cc(C(=O)Nc2ccc(C(=O)N(C)C)cc2)c2ccccc2n1,.,.,.,-,.
CCOC(=O)C(=Cc1cc(=O)c(OC)co1)C(=O)OCC,14µM,?,?,-,7.1µM
COc1cc(C2SCCS2)ccc1OC(=O)c1cc(OC)c(OC)c(OC)c1,.,.,.,-,.
O=[N+]([O-])CC(c1ccc(F)cc1)c1c[nH]c2ccccc12 (centres undefined),-,?,?,-,?
Cc1cc(Cl)ccc1OCC(=O)OCC(=O)Nc1ccccc1,.,.,.,-,.
COc1ccc(O)c(/C=N/NC(=O)c2ccc(OCc3cccc(Br)c3)cc2)c1,-,3.16µM,?,-,-
CCn1c(=O)c(=O)[nH]c2cc(C(=O)N3CCCCCC3)ccc21,.,.,.,-,.
CCN1CCN(CCCNC(=O)c2ccc3c(c2)NC(=O)/C(=C\c2cccc(C)c2)S3)CC1,12.6µM,.,?,?,?
CCCC(C)NC(=O)c1ccc(OC)c(S(=O)(=O)NCC)c1 (centres undefined),.,.,.,-,.
CC12CC3CC(C)(C1)CC(NCc1cccnc1)(C3)C2,.,.,.,-,.
CCOC(=O)COc1ccc(C2NC(C(=O)O)CS2)cc1 (centres undefined),-,-,-,32µM,-
CN1CCN(S(=O)(=O)c2ccc(NC(=O)Cn3cnc4ccccc4c3=O)cc2)CC1,.,.,.,-,.
Cc1ccc(-c2nc(CS(=O)(=O)Cc3cccc(F)c3)co2)cc1,.,.,.,-,.
COc1cc(OC)c(OC)cc1/C=C/c1cc(C(=O)O)c2ccccc2n1,-,.,-,-,-
O=c1c2ccccc2nc(N2CCN(c3cccc(Cl)c3)CC2)n1-c1ccccc1,-,.,.,-,7.1µM
CCN(CCCNC(=O)c1cc2cc3ccc(C)cc3nc2s1)c1ccccc1,-,-,-,-,6.3µM
CC(C)C(=O)N1Cc2ccccc2CC2(CCCN(Cc3ccc(O)cc3)C2)C1 (centres undefined),.,.,.,-[6.33 µM],.
COc1ccc2nc(NC(=O)C3CC(=O)N(c4ccc5c(c4)OCCO5)C3)sc2c1 (centres undefined),-,-,-,-,-
NNc1ccc(F)cc1F,.,.,.,4.5µM,.
c1csc(CNc2ccnc(-c3ccoc3)n2)c1,.,.,.,13µM,.
Oc1ccc(Nc2nc(-c3ccccc3)nc3ccccc23)cc1,-,-,-,.,-
CN(C)c1cccc(C(=O)Nc2ccc(-c3nc4ccccc4o3)cc2)c1,.,.,.,-,.

# Screening data from PubChem.
